Assay outcomes deposited in PubChem BioAssay by National Center for Advancing Translational Sciences (NCATS).
A selection: hits, their analogues and other compounds. The true share with any hit is near 8%.
TSHR antag: antagonists of human thyroid stimulating hormone receptor. actives 0.2% (n = 330,000). TSHR-expressing cells, TSH-stimulated cAMP HTRF, 2 h; stronger effect = lower value. P16473. activity change, negative = inhibition, % at 11.5 µM. AID 504810;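 active = activity change below a set negative limit, meaning inhibition stronger than a set level, cut at about -70% in these data; inconclusive = activity change between two set negative limits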
Target sequence (P16473 whole entry, looked up): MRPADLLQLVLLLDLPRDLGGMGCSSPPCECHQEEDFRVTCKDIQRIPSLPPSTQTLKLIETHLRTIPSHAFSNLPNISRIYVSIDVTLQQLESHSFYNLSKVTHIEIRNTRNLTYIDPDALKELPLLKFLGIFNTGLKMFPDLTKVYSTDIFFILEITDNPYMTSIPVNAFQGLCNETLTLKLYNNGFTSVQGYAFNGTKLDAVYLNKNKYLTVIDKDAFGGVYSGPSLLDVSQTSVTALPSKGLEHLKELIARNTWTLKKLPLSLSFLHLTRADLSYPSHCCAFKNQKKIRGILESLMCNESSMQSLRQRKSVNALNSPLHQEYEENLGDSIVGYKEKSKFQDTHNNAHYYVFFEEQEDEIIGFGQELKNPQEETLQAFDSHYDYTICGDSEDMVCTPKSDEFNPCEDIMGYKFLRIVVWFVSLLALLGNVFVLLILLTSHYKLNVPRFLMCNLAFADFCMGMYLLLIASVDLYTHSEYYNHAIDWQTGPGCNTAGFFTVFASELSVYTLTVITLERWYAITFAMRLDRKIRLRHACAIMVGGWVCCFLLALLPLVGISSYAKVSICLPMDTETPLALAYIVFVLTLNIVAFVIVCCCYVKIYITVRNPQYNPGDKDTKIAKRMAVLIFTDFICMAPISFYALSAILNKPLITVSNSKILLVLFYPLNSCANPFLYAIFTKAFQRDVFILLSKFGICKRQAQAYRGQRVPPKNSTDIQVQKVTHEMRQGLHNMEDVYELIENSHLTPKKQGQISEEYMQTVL
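TSHR-expressing cells, 200/well, pre-treated with compound, then stimulated with EC80 TSH (4nM final) for 2 hours at 37 deg C. cAMP measured by competitive HTRF: anti-cAMP cryptate antibody in lysis buffer plus cAMP-d2, read after 30 minutes at room temperature.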
ELG1 DNA repair: ELG1-dependent DNA repair inhibition; Potency, µM (doses to about 46.1 µM), actives largely listed as inhibitors; HEK293T ELG1-luciferase reporter, luminescence, 16 h; DNA damage induced by 5-fluorouridine; actives 2.3% (n = 330,000); note: nearly all actives have a fitted effect of over 55% in size
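Cells (2,000 per well) received 5-fluorouridine plus test compound or DMSO and were incubated 16 hr at 37 °C, 5% CO2. Luciferase activity was read by luminescence 30 min after ONE-Glo addition; signal suppression marked inhibition of damage-induced ELG1 function.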
RORgamma inh: blocks mouse ROR gamma transcriptional activity; AID 2551; Drosophila S2 Gal4-RORgamma UAS-luciferase reporter, 20 h; actives 5.4% (n = 310,000); Potency, µM (doses to about 53.6 µM), most hits filed as inhibitors; P51450; note: nearly all actives have a fitted effect of over 60% in size
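ROR gamma transcriptional activity was tracked as Gal4-UAS luciferase output in stably transfected Drosophila Schneider cells, with compound added 1 hr before 700 uM copper sulfate induction and a 20 hr ambient-temperature incubation.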
FBPA coupling cs: inhibits coupling enzyme system, counter-screen for aldolase hits. coupling enzyme system counterscreen, AmpLite Red fluorescence. AID 2472. actives 0.67% (n = 290,000). activity change, negative = inhibition, % at 58.2 µM, hits read low; in the data active = activity change below about -30%
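Compounds tested against the coupling enzymes alone at 57.5 uM final; readout was AmpLite Red fluorescence (525/598 nm) after 20 min at RT.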
VP16 counter: counter-screen for ROR gamma inhibitors: Gal4-VP16 reporter; Drosophila S2 Gal4-VP16 UAS-luciferase, luminescence, 20 h; Potency, µM (doses to about 53.6 µM), usual class: inhibitors; actives 3.5% (n = 310,000);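 note: Gal4-VP16 expression switched on by copper sulfate through the metallothionein promoter; nearly all actives have a fitted effect of over 50% in size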
A number is an active result; i = inactive; ? = inconclusive; nt = no result given; [ ] = dose if it differs, or a comment. Unless noted, calls come from the whole dose curve; as a rule, active = well fitted curve in the direction sought with a large enough effect; inconclusive = small, poorly fitted or top-dose-only effect, or another doubt; inactive = no such curve, though single readings can be large; an effect the other way counts as inactive or inconclusive.

SMILES	TSHR antag	ELG1 DNA repair	RORgamma inh	FBPA coupling cs	VP16 counter
CCn1c(SCC(=O)Nc2ccc3c(c2)OCO3)nc2c(c1=O)SC(C)C2 (stereo unspecified)	i	i	i	i	i
COc1ccc(NC(=O)c2cc(OCCCN(C)C)nn2Cc2ccccc2)cc1	nt	nt	i	i	i
O=C(CCC(=O)N1CCOc2ccccc21)NCCN1CCOCC1	i	i	i	i	i
OC[C@@H]1O[C@H](OC2[C@@H](O)[C@@H](O)[C@@H](O)O[C@@H]2CO)[C@H](O)[C@@H](O)[C@@H]1OC1O[C@H](CO)[C@@H](O)[C@H](O)[C@@H]1O (stereo partly specified)	nt	nt	i	i	i
CN(C)c1ccc(C(C(=O)NCC2CCCO2)N(C(=O)c2snc(C(N)=O)c2N)c2ccc3c(c2)OCO3)cc1 (stereo unspecified)	i	20.6µM	?	i	i
Cc1cc(C)c2c(=O)n(CC(=O)NCCCN3CCOCC3)sc2n1	i	i	4µM	i	5µM
Brc1ccc(-c2csc(N3CCCCCC3)n2)cc1	i	?	11µM	i	?
C=CC1=C2C=C(C3CC3)N(CCCCO)C=C2C(=O)C(C)(OC(=O)c2ccco2)C1=O (stereo unspecified)	nt	nt	nt	-42	nt
COc1ccccc1C(=O)NNC(=O)c1cccc(Br)c1	i	?	?	i	i
Clc1nnc(NN=C2CCCC2)c2ccccc12	i	i	8.91µM	i	?
C=CCN1c2ccccc2[C@]23C[C@@H](C(=O)OC)N(S(=O)(=O)c4ccc(C(F)(F)F)cc4)C2=NC(C(=O)OC)=C(C(=O)OC)[C@H]13	nt	nt	nt	i	nt
COc1cccc(-c2nnc(NC(=O)C(C)C)o2)c1	i	i	?	i	16µM
CN(CC(=O)Nc1ccc(F)cc1)C(=O)CN1C(=O)c2cccc([N+](=O)[O-])c2C1=O	i	i	nt	nt	nt
Cc1nc(C)c(-c2ccc(SCC(=O)Nc3cccc(Cl)c3C)nn2)s1	i	?	i	nt	i
Cc1cc(OC(C)C(=O)N2CCN(c3ccccc3)CC2)c2c(C)c(C)c(=O)oc2c1 (stereo unspecified)	i	16µM	i	nt	i
CC(NC(=O)CN(C)Cc1nc2ccccc2c(=O)[nH]1)c1ccccc1 (stereo unspecified)	i	i	i	i	i
CN(C)Cc1ccccc1-c1cc(NCc2cccs2)ncn1	nt	nt	i	i	i
OC[C@@H]1O[C@@H](n2cnc3c(N[C@H]4CCC[C@@H]4O)ncnc32)[C@H](O)[C@H]1O	nt	nt	i	i	i
O=C(Oc1ccccc1)N1CCC2(CCCN(c3ccc(-c4ccccc4)cc3)C2)CC1	nt	nt	i	i	i
CCCN(CCC)S(=O)(=O)c1ccc(C(=O)Nc2nnc(-c3cc(OC)cc(OC)c3)o2)cc1	i	1.5µM	0.16µM	i	0.28µM
COc1ccc(NC(=S)NC23CC4CC(CC(C4)C2)C3)cc1OC	i	i	1.26µM	nt	3.55µM
CN1Cc2sccc2C(c2ccc(O)c(O)c2)C1 (stereo unspecified)	i	nt	nt	nt	nt
COc1ccc(NC(=O)CCSc2nc(C)cs2)cc1	i	?	i	i	i
O=C(Nc1ccc(Cl)c(S(=O)(=O)N2CCOCC2)c1)c1ccccc1-c1ccc(C(F)(F)F)cc1	i	23µM	i	i	i
O=C(CN1C(=O)c2ccccc2S1(=O)=O)c1ccccc1Cl	i	?	8.9µM	nt	?
SMILES	TSHR antag	ELG1 DNA repair	RORgamma inh	FBPA coupling cs	VP16 counter
CNc1ccccc1C(C)(C)c1cn(-c2ccc([N+](=O)[O-])cc2)nn1	i	i	i	i	i
O=C(NC(=S)N1CCc2ccccc21)c1ccccc1	i	?	0.562µM	i	0.501µM
CC1=NN(C(N)=S)C(=O)C1N=Nc1cccc(C)c1 (stereo unspecified)	i	i	i	i	i
CC(C)(C)NC(=O)/C=C/c1cccs1	i	i	i	i	i
CCOC(=O)N1CCN(S(=O)(=O)c2ccc(C(=O)NNc3nc4ccc(Cl)cc4s3)cc2)CC1	i	?	7.1µM	i	?
COc1ccc(CC2(CO)CCN(S(=O)(=O)c3sccc3C)CC2)cc1	i	18.3µM	?	i	i
COc1ccc(/C=C(/NC(=O)c2ccccc2)C(=O)N2CCCC2)cc1	i	i	i	i	i
CCN(CC(=O)Nc1ccc(NC(C)=O)cc1)C(=O)/C=C/c1ccc2c(c1)OCO2	i	?	nt	nt	nt
O=C(Nc1cccc(-c2nnc(-c3ccco3)o2)c1)C(c1ccccc1)c1ccccc1	i	13µM	i	i	i
CCOC(=O)N1CCN(S(=O)(=O)c2ccc(C(=O)Nc3nnc(C4CC4)o3)cc2)CC1	i	i	1.8µM	i	3.2µM
C=CCN=C1NN=C(c2ccc3c(c2)OCCO3)CS1	i	?	4.5µM	i	5.6µM
O=C(NCc1cccs1)C1CC(=O)N(Cc2ccccc2)C1 (stereo unspecified)	i	i	nt	nt	nt
CCc1ccc(S(=O)(=O)Nc2cc(SCC(=O)O)c(O)c3ccccc23)cc1	i	?	i	-42.2	?
COc1ccc(CNS(=O)(=O)c2cc(-c3cc(C)no3)ccc2C)cc1OC	i	23µM	i	i	i
O=c1ccc(Oc2nc(N3CCOCC3)nc(N3CCOCC3)n2)nn1-c1ccccc1	i	13µM	i	i	i
COc1ccccc1/C=C/C(=O)NCCC1=CCCCC1	i	?	i	i	i[10 µM]
Cc1cccc(NC(=O)c2ccc([N+](=O)[O-])o2)n1	i	i	11µM	i	?
CCNC(=O)/C(C#N)=C/c1c(N(Cc2ccccc2)Cc2ccccc2)nc2ccccn2c1=O	i	11.6µM	i	i	i
CC(=O)N(C1=C(Cl)C(=O)c2ccccc2C1=O)C1CCCCC1	-82	16µM	10µM	-88	11µM
COc1ccc(-c2csc(NC(=O)COC(=O)c3ccco3)n2)cc1	i	?	i	i	?
O=c1[nH]c(SCc2nc3ccccc3n2Cc2ccccc2)nc2ccccc12	i	?	4.5µM	i	?
Cc1cc(N2CCCC2)ccc1NC(=O)COc1cccc(C(F)(F)F)c1	i	?	11.2µM	nt	?
Cc1ccc(N2CCN(S(=O)(=O)c3ccc4c(c3)NC(=O)C(C)C(=O)N4)CC2C)cc1 (stereo unspecified)	i	?	?	i	?
NCCC[C@@H](CC(=O)N[C@@H]1CCCC[C@H]1C(=O)N[C@H](CC(=O)N[C@@H](CCC(=O)O)CC(=O)O)Cc1ccccc1)NC(=O)C[C@H](Cc1ccccc1)NC(=O)[C@@H]1CCCC[C@H]1N	nt	nt	i	i	i
CCCn1c(SCC(=O)N2CCCC2=O)nc2ccccc2c1=O	i	i	nt	nt	nt
SMILES	TSHR antag	ELG1 DNA repair	RORgamma inh	FBPA coupling cs	VP16 counter
N#CCCN(NC1=NS(=O)(=O)c2ccccc21)C(=O)c1ccccc1Br	i	i	i	i	i
COc1ccccc1N1CCN(C(=O)c2cc3c(s2)-c2ccccc2OC3)CC1	i	21µM	i	i	i
COc1ccc(NC(=S)N(CCCN2CCC(C)CC2)Cc2cccs2)cc1Cl	i	i	11.2µM	i	i[10 µM]
Cc1ccccc1C(=O)O/N=C(\N)Cc1cccs1	i	?	7.94µM	i	?
Cc1c(C(C)C)c(=O)n(-c2ccc(S(=O)(=O)N3CCOCC3)cc2)n1C	i	i	i	i	i
CCN1CNC(=S)N(Cc2ccccc2)C1	i	i	15.8µM	i	?
C/C(=N\Oc1cccc(F)n1)c1ccc(Cl)cc1Cl	i	?	i	i	i
